Screening data from PubChem BioAssay.
Shown are actives, neighbours in structure and some others; about 3.6% of the full set was active somewhere.
Pf apPOL inh – Pf-apPOL DNA polymerase inhibition; actives 0.25% (n = 210,000); inhibition, % at 10 µM; Recombinant Pf-apPOL, molecular beacon fluorescence, 1.5 h; AID 1794808
mHTT-CaM PPI inh – inhibitors of human mutant huntingtin-calmodulin interaction; AlphaScreen His-mHTT/GST-CaM binding, luminescence; inhibition, % at 15 µM; actives 3.6% (n = 190,000)
Target sequence (P42858 whole entry, looked up, change not shown): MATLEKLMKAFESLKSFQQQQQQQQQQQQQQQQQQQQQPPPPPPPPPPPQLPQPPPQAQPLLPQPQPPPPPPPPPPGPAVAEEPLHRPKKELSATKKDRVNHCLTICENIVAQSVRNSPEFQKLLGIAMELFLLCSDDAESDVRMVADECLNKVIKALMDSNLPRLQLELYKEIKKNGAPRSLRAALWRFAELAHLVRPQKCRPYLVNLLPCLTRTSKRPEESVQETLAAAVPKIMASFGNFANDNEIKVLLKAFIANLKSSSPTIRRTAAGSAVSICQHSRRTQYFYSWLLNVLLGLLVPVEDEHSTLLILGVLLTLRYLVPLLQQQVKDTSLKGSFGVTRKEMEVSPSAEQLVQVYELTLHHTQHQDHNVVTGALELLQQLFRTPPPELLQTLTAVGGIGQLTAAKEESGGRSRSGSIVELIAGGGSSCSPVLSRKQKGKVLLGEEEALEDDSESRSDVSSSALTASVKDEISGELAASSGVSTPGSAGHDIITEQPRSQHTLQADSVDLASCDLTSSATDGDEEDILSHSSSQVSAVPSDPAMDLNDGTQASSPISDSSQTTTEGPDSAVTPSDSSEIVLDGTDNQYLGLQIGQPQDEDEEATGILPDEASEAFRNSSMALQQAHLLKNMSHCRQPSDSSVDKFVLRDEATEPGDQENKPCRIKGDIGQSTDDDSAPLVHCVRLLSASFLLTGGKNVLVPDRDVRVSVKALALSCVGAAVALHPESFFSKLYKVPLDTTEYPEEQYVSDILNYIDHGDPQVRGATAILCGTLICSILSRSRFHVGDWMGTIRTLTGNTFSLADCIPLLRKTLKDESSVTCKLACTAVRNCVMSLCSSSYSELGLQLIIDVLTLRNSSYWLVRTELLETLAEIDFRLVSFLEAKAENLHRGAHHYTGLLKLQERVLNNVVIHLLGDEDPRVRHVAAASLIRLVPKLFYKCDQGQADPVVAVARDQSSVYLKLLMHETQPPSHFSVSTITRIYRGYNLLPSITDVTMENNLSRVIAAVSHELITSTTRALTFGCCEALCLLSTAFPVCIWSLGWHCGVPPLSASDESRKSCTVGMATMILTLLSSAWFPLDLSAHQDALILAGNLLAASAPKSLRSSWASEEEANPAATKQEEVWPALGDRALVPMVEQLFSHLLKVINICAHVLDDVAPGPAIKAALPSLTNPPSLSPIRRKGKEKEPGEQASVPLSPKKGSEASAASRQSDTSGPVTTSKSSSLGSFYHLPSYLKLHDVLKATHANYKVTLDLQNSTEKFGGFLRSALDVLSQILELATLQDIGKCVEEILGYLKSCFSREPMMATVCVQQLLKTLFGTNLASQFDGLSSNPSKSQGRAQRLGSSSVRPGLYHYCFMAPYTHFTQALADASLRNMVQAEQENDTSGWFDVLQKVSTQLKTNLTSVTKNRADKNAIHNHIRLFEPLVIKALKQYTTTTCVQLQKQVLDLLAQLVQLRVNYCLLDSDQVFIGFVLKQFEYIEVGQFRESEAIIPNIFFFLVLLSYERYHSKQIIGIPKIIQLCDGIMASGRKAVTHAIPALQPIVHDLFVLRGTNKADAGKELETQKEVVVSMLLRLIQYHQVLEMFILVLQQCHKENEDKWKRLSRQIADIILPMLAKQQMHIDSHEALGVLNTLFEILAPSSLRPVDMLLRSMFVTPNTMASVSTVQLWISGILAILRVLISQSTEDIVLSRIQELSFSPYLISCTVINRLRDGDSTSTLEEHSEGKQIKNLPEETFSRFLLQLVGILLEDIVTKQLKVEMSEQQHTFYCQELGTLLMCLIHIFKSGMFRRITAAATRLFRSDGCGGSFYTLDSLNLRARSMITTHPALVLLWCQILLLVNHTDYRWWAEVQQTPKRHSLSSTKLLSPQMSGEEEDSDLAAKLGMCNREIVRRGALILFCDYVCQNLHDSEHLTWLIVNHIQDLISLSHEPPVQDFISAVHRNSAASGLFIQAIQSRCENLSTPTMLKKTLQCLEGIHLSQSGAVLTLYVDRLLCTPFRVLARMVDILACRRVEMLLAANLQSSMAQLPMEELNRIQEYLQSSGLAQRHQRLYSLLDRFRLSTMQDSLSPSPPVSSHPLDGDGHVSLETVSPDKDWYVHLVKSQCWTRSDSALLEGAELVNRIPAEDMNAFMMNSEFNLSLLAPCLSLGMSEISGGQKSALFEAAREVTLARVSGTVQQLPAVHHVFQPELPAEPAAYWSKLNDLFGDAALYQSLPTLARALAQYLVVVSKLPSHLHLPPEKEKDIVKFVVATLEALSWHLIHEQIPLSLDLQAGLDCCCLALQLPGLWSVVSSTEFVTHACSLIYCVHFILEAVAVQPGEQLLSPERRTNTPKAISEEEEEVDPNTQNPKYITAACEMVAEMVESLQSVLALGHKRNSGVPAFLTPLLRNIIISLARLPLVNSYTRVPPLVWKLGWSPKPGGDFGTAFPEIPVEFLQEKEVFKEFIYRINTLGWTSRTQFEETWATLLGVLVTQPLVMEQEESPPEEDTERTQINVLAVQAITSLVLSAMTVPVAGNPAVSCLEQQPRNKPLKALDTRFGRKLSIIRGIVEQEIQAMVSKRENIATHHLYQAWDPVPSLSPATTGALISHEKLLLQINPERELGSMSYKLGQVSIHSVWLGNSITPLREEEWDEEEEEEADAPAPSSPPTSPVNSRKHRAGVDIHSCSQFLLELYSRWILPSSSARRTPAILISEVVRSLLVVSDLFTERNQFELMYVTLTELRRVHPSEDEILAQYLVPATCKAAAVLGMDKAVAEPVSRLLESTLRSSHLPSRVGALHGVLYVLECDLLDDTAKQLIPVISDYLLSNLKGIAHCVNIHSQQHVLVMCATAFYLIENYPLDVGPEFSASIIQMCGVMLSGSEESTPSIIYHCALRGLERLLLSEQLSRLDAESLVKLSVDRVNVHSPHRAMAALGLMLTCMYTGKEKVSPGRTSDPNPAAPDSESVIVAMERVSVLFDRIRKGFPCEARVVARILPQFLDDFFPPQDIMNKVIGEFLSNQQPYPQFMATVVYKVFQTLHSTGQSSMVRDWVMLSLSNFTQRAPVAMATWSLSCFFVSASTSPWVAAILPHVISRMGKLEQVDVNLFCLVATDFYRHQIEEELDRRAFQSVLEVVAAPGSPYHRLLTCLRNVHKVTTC
Large screens that a line does not name were inactive; ! = not confirmed by another sample. Rule as the data show it: active = inhibition above about 50%; inactive = the rest.

O=[N+]([O-])c1ccc(NC(c2ccccn2)c2ccc3cccnc3c2O)cc1 (stereo unspecified)	mHTT-CaM PPI inh 100
COc1c(C(=O)N2CCN(c3ccccc3)CC2)sc2cccc(F)c12	mHTT-CaM PPI inh 64
Cc1nc2ccccc2n1C(=O)c1ccc(F)cc1	none
Cc1ccc(S(=O)(=O)N2CCC(=O)N([C@H](COCc3cccc(C)c3)Cc3ccccc3)CC2)cc1	none
CSc1cccc(NC(=O)N2CCC3(CC2)Nc2ccccc2-n2cccc23)c1	mHTT-CaM PPI inh 84.2
O=C(CC1CCCCC1)N1CCCC(COc2ccc(C(=O)N3CCOCC3)cc2)C1 (stereo unspecified)	none
CC1C[N+](C)(CC(O)COc2ccc(C(C)(C)CC(C)(C)C)cc2)CC(C)O1 (stereo unspecified)	mHTT-CaM PPI inh 52
Nc1cc(S(=O)(=O)O)c(N)c2c1C(=O)c1ccccc1C2=O	none (no result: mHTT-CaM PPI inh)
c1cc2c(s1)C1CCCCC1OC21C2CC3CC(C2)CC1C3 (stereo unspecified)	none (no result: Pf apPOL inh)
CC1=NN(c2ccccc2)C(=O)/C1=C/c1ccc(-c2cccc([N+](=O)[O-])c2)o1	none
CCc1ccc(C2=C/C(=C/c3ccc(C)c(OC)c3)C(=O)O2)cc1	none
CCOc1ccc(N/C=C/C(=O)c2cccs2)c([N+](=O)[O-])c1	none
COc1ccc(NC(C)=O)cc1NC(=O)c1sc2nc(-c3ccccc3)cn2c1C	mHTT-CaM PPI inh 52.0
O=[N+]([O-])c1ccc(CNc2ccc3c(c2)CCC3)s1	mHTT-CaM PPI inh 83.7
N#CC(C#N)=C(SCc1c(F)cccc1Cl)SCc1c(F)cccc1Cl	Pf apPOL inh 72! (no result: mHTT-CaM PPI inh)
Cc1ccc(S(=O)(=O)N2CC=C(c3cn(C)c4ncccc34)CC2)cc1Cl	mHTT-CaM PPI inh 64.8
O=C(Nc1cccc(-c2nc3ccccc3o2)c1)c1ccccc1I	none
N#CC1=C(N)OC2=C(CC/C2=C\c2ccccc2)C1c1ccccc1 (stereo unspecified)	mHTT-CaM PPI inh 90
COc1ccccc1Nc1nc(-c2ccncc2)cs1	none
O=C(O)/C(=C\c1ccco1)NC(=O)c1ccc(Cl)cc1Cl	none
OCCNCCOc1ccc(Cl)cc1	Pf apPOL inh 77
COc1ccc(NC(=O)c2cc3c(n2C)CCN(Cc2cccc(C)c2)C3)c(OC)c1	mHTT-CaM PPI inh 63
O=C(Nc1ccccc1Cl)c1ccc(Cl)c(Cl)c1	none
COc1cc(Cl)c(C)cc1NC(=O)CN1C(=O)c2ccccc2C1=O	none
Nc1c(Br)cc(O)c2c1C(=O)c1ccccc1C2=O	mHTT-CaM PPI inh 83
COc1ccc(C(=O)Oc2cc(C)[nH]c(=O)c2[N+](=O)[O-])cc1	mHTT-CaM PPI inh 97
O=C1C(=Cc2cc3cc(Br)ccc3o2)Oc2c1ccc(O)c2CN1CCN(CCO)CC1	mHTT-CaM PPI inh 60.2
CC1=CC(=NS(=O)(=O)c2cccc([N+](=O)[O-])c2)C=CC1=O	mHTT-CaM PPI inh 84
Cn1nc(C(=O)NCc2ccccc2)c2c1CCN(C(=O)c1ccccc1F)C2	mHTT-CaM PPI inh 53
O=C(NCc1ccco1)C1C2C=CC3(CN(Cc4ccccc4Cl)C(=O)C13)O2 (stereo unspecified)	none
COCCCNC(=O)CSc1nc2ccccc2c2nc(-c3ccc([N+](=O)[O-])cc3)nn12	none
O=C(C1CC(c2ccc(F)cc2)=NO1)N1CCN(c2ccc(F)cc2)CC1 (stereo unspecified)	none
Cc1ccc(NC(=O)C2CCN(c3cncnc3N3CCOCC3)CC2)c(C)c1	none
CCOc1cc([N+](=O)[O-])cc(C=Nc2ccc3ncccc3c2)c1O	none
O=C(Nc1ccc(-c2nc3cc(Cl)ccc3o2)cc1)c1ncn[nH]1	mHTT-CaM PPI inh 83
CCOCC(=O)N1CCc2[nH]nc(-c3ccc(C)cc3)c2C1	none
COc1cc2c(cc1O)CC[C@@H]1[C@@H]2CC[C@]2(C)[C@@H](O)CC[C@@H]12	none (no result: mHTT-CaM PPI inh)
Cc1nc2ccccn2c1C(=O)NN=Cc1cn(-c2ccccc2)nc1-c1cccs1	none (no result: mHTT-CaM PPI inh)
O=C(c1ccccn1)N1CCCC2(C1)Nc1ccccc1NC2=NC1CCCC1 (stereo unspecified)	none
Cc1cc(C)cc(-n2c(CN3CCN(C(=O)NC4CCCCC4)CC3)nc3cccnc32)c1	none
O=C1c2ccccc2C(=O)c2c(O)ccc(O)c21	none
Cc1cccc(CNC(=O)c2nn(C)c3c2CN(C(=O)c2ccc(Cl)cc2)CC3)c1	mHTT-CaM PPI inh 64
O=C1OC(c2ccccc2)=N/C1=C/c1cccc(Cl)c1	none
Cc1ccc(C(=O)Nc2c3c(nn2-c2ccc(C)cc2C)CSC3)cc1	none
COc1cc([N+](=O)[O-])cc(C=Nc2cccc(Cl)c2Cl)c1O	none
CC1(C)OCC2(CO1)CN(C(=O)CC1CCCC1)C2	none
NS(=O)(=O)c1ccc(NC(=O)CSc2nnc(-c3ccco3)c(-c3ccco3)n2)cc1	none
Cn1c(SCC(=O)O)nnc1-c1ccc(NC(=O)c2ccccc2Cl)cc1	Pf apPOL inh 85
O=C(CSc1cn(CCNC(=O)c2ccccc2F)c2ccccc12)NCc1ccco1	none
COc1ccccc1-n1c(SCC(=O)NCCc2ccccc2)nc2c(c1=O)SCC2	none
COCC(=O)Nc1nn(C)c2c1CC(C)C(=O)N2 (stereo unspecified)	none
COc1ccc(C(O)(C#Cc2ccccc2)c2ccccc2)cc1 (stereo unspecified)	mHTT-CaM PPI inh 60
CC(=O)c1c(C)oc2c1c1c(c3ccccc32)OCN(C2CCCCC2)C1	none
CC(=O)N1C(=N)S/C(=C\c2cc3cccc(C)c3nc2N2CCCCC2)C1=O	none
C[C@@H]1CC=C[C@H]2[C@H]1C(=O)N(Cc1ccccc1)[C@H]2c1ccc(-c2ccoc2)cc1F	mHTT-CaM PPI inh 60.0
O=[N+]([O-])c1ccc(Nc2ccccc2)c([N+](=O)[O-])c1	none (no result: mHTT-CaM PPI inh)
COC(=O)c1ccc(NS(=O)(=O)c2ccc3[nH]c4c(c3c2)CCCCC4)cc1	mHTT-CaM PPI inh 68
Oc1ccc(Cl)cc1C1=NNC(c2ccccc2F)C1 (stereo unspecified)	mHTT-CaM PPI inh 54
O=C1C(=O)N(C(c2ccccc2)c2ccc(Cl)cc2)c2ccccc21 (stereo unspecified)	mHTT-CaM PPI inh 93
Cc1ccc(N(C)S(=O)(=O)c2ccc3[nH]cc(C(=O)N4CCC(C)CC4)c(=O)c3c2)cc1C	none
COc1ccc(-c2coc3c(C)c4oc(=O)c5c(c4cc23)CCC5)cc1	none
COc1ccccc1N1CCN(CC(O)COC2CC3CCC2(C)C3(C)C)CC1 (stereo unspecified)	none
COc1ccc(OCCNc2ccc(C(F)(F)F)cc2[N+](=O)[O-])cc1	none
Cc1cc(C)cc(-n2c(CN3CCN(C(=O)NCCC(C)C)CC3)nc3cccnc32)c1	none
COc1ccc(CN2CCCN(Cc3ccc(OC)cc3)C2c2cccc3c2OCO3)cc1	none (no result: mHTT-CaM PPI inh)
O=[N+]([O-])c1ccc(-c2cn3c(n2)SCC3)cc1	none
CN1c2cc(C(=O)NCc3ccc(F)c(Cl)c3)ccc2C(=O)N2CCCCC21 (stereo unspecified)	mHTT-CaM PPI inh 56.1
Cc1ccc(Nc2nccc(C3CCCN(C(=O)Cc4cccs4)C3)n2)cc1 (stereo unspecified)	mHTT-CaM PPI inh 63
COc1ccc(CN2C(=O)c3ccc(F)cc3C2=O)cc1	none
CCCN1C(=O)Cc2ccccc2C1C(=O)NCc1ccccc1OC (stereo unspecified)	none
COc1cc2c(C)[nH]c(=O)c(CC(=O)Nc3ccccc3)c2cc1OC	mHTT-CaM PPI inh 64.8
